Measured values: PubChem BioAssay AID862 (The Scripps Research Institute Molecular Screening Center, 2007)
Among all 190,000 compounds or so, about 1,700 (0.89%) were called active. For the sample, actives were picked, then their nearest neighbours and some compounds at random. Values without a mark were called inactive.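 Rule for the calls: active = inhibition above the mean inhibition across all screened compounds plus 3 SD (cut at about 44% in these data); inactive = the rest.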

assay: IL-6 driven STAT3 reporter inhibitors, primary screen, U3A cells, luciferase, luminescence, MLSCN library (AID 862); details: IL-6 STAT3-luciferase reporter, at 5.5 µM, active compounds read high, host cell line lacks STAT1;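 note: 0% = DMSO only wells and 100% = 100 µM nifuroxazide control wells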

With `Cc1c(C(=O)Nc2ccccc2)sc2nc3n(c(=O)c12)CCCCC3` as the compound, how does the inhibition read?
Its inhibition is 10.4%.

With `Nc1ccc(Oc2ccc(Cl)cc2)cc1` as the compound, how does the inhibition read?
The inhibition was -0.6%.

Which inhibition does the source give for `Cc1ccc(S(=O)(=O)NCc2csc(C)n2)c(C)c1` here?
Its inhibition is -8.4%.

With `CCCCSc1nnc(-c2ccc(C)cc2)o1` as the compound, how does the inhibition read?
Its inhibition is 28.9%.

For `Cc1ccc(-c2csc(NC(=O)Cc3cccs3)n2)cc1C`, which inhibition is on record?
Its inhibition is 12.1%.

For `O=C(N/N=C/C=C/c1ccco1)c1cccs1`, which inhibition is on record?
Its inhibition is -6.8%.

Which inhibition does the source give for `Fc1cccc2ncnc(OCc3ccccc3)c12` here?
Its inhibition is 4.2%.

Which inhibition does the source give for `Cc1ccc(S(=O)(=O)Nc2ccc3ncccc3c2)cc1` here?
Its inhibition is 49.6% (active).

Which inhibition does the source give for `[O-][n+]1c2c(nn1-c1ccc(Cl)c(Cl)c1)-c1nonc1CC2` here?
The inhibition was 5.8%.

For `O=C1CCCC(O)=C1N=Nc1ccc2ncsc2c1`, which inhibition is on record?
The inhibition was -0.2%.

For `Cc1ccsc1C(=O)OCC(=O)c1cc2ccccc2o1`, which inhibition is on record?
The inhibition was 13.5%.

With `Nc1c(C(=O)O)cnn1-c1ccccc1` as the compound, how does the inhibition read?
Its inhibition is -7.4%.

For `Cc1ccc(-n2c(SCC(=O)N/N=C/C=C/c3ccccc3[N+](=O)[O-])nc3ccccc3c2=O)cc1`, which inhibition is on record?
The inhibition was 1.3%.

With `O=c1cc(CSc2ccc(Cl)cc2)nc(N2CCOCC2)[nH]1` as the compound, how does the inhibition read?
Its inhibition is -7.4%.

Which inhibition does the source give for `FC(F)(F)c1cccc(Nc2ncnc3ccccc23)c1` here?
The inhibition was 16.5%.

Which inhibition does the source give for `COc1ccc(-c2cn3cccnc3n2)cc1` here?
Its inhibition is 10.6%.

For `CNC(=O)CN1C(=O)c2ccccc2S1(=O)=O`, which inhibition is on record?
Its inhibition is 10.2%.

For `S=c1[nH]nc(/C=C/c2ccccc2)o1`, which inhibition is on record?
Its inhibition is -4.3%.

With `O=c1c2ccccc2nc2n1C(CSCc1cccc(C(F)(F)F)c1)CS2` (stereo not given) as the compound, how does the inhibition read?
Its inhibition is 49.3% (active).

With `COC(=O)c1nc2ccccc2s1` as the compound, how does the inhibition read?
The inhibition was -7.8%.

For `Brc1ccc(-c2csc(N/N=C/c3ccc4c(c3)OCO4)n2)cc1`, which inhibition is on record?
Its inhibition is 5%.

For `CCCOC(=O)c1[nH]c2c(c1C)C(=O)CC(c1cccs1)C2` (stereo not given), which inhibition is on record?
The inhibition was 3.8%.

Which inhibition does the source give for `Cc1noc(C)c1/C=N/Nc1ccc2ccccc2n1` here?
The inhibition was -21.3%.

For `CC(C)CC(=O)N/C(N)=N/c1nc2ccccc2s1`, which inhibition is on record?
Its inhibition is 47% (active).

With `COc1cccc(C(=O)Nc2cccnc2)c1OC` as the compound, how does the inhibition read?
The inhibition was 2.9%.

For `c1ccc2c(CSCc3nc4ccccc4[nH]3)cccc2c1`, which inhibition is on record?
The inhibition was 4.1%.

With `CCC(C)CN1CCC(CO)(Cc2ccccc2Cl)CC1` (stereo not given) as the compound, how does the inhibition read?
Its inhibition is 3.5%.

Which inhibition does the source give for `CCN(CC)C(=O)c1ccc(O)c(OC)c1` here?
The inhibition was -3%.

With `COCC(C)NC(=O)CSc1nc2nn(-c3ccccc3)c(=O)c-2c2n1CCCCC2` (stereo not given) as the compound, how does the inhibition read?
The inhibition was 2.7%.

Which inhibition does the source give for `CCC(=O)/C=C1\Sc2ccccc2N1CC` here?
Its inhibition is 20.7%.

For `Nc1nnc(SCn2nnc3ccccc3c2=O)s1`, which inhibition is on record?
Its inhibition is 9.1%.

Which inhibition does the source give for `O=c1cc(O)c(-c2cccc(C(F)(F)F)c2)c(Cl)[nH]1` here?
Its inhibition is 5.9%.

Which inhibition does the source give for `O=C(NCCSCc1ccccc1)c1ccc(Cl)c(S(=O)(=O)N2CCOCC2)c1` here?
The inhibition was 21%.

Which inhibition does the source give for `Cn1c(CN2CCOCC2)nc2cc(NC(=O)c3ccc(Cl)cc3)ccc21` here?
The inhibition was 66.2% (active).

With `CSC(=S)N/N=C/c1c[nH]c2ccccc12` as the compound, how does the inhibition read?
The inhibition was -10.1%.

Which inhibition does the source give for `COc1cc(C(=O)NCc2ccc(-n3cccc3)cc2)cc(OC)c1OC` here?
The inhibition was 6.8%.

Which inhibition does the source give for `Cc1ccc2nc(-c3ccc(NC(=O)CN(C)S(=O)(=O)c4ccccc4)cc3)sc2c1` here?
The inhibition was 49.8% (active).

With `C=CCn1c(C)cc(C2=NNC(=NCC)SC2)c1C` as the compound, how does the inhibition read?
Its inhibition is 108% (active).

For `CCC(=O)c1ccc(OCC(O)Cn2nc(C)c(C(C)=O)c2C)cc1` (stereo not given), which inhibition is on record?
Its inhibition is 22.7%.

With `CCC(=O)Oc1cccc(C(=O)Nc2ccc(-c3nnc(-c4ccco4)o3)cc2)c1` as the compound, how does the inhibition read?
The inhibition was 11.2%.

For `c1ccc(Cc2cc[n+](Cc3ccccc3)cc2)cc1`, which inhibition is on record?
Its inhibition is 10.2%.

For `CC(Sc1nc(-c2ccccc2)cc(C(F)(F)F)n1)C(=O)Nc1ccc2c(c1)OCO2` (stereo not given), which inhibition is on record?
Its inhibition is -2.7%.

Which inhibition does the source give for `O=c1c2ccccc2c(-c2ccccc2)nn1-c1ccccn1` here?
Its inhibition is 4.6%.

Which inhibition does the source give for `CCOC(=O)C(C)Sc1nc2ccccc2c(=O)n1CC1CCCCC1` (stereo not given) here?
Its inhibition is -5.1%.

For `O=C(Nc1ccc2cn[nH]c2c1)c1ccc(S(=O)(=O)N2CCOCC2)cc1`, which inhibition is on record?
The inhibition was -32.5%.

For `Cc1cc(=O)[nH]c(N/N=C/c2c(C)nn(-c3ccccc3Cl)c2Cl)n1`, which inhibition is on record?
Its inhibition is 7.1%.

Which inhibition does the source give for `COC(=O)CC1=NN(c2ccccc2)C(=O)C1` here?
The inhibition was 3.8%.

With `O=c1c2c(nc3n1CCCCC3)sc1c(O)cccc12` as the compound, how does the inhibition read?
Its inhibition is 64.8% (active).

For `COc1ccc(Nc2ncc(F)c(N3CCOCC3)n2)cc1`, which inhibition is on record?
Its inhibition is 50.7% (active).

Which inhibition does the source give for `CCc1ccc2oc(-c3ccc(N)cc3)nc2c1` here?
Its inhibition is 79.6% (active).

With `Cn1cnnc1Sc1ccc(CN2CCN(C3CCCC3)C(CCO)C2)o1` (stereo not given) as the compound, how does the inhibition read?
Its inhibition is -6.5%.

For `CCCCOc1ccc(-c2nnc(-c3ccco3)o2)cc1`, which inhibition is on record?
Its inhibition is 51.7% (active).

Which inhibition does the source give for `COc1cc(/C=N/NC(=O)c2ccccc2)ccc1OS(=O)(=O)c1ccccc1` here?
The inhibition was 1.7%.

For `C1CC1Cc1noc(CN2CCN(CC3CC3)CC2)n1`, which inhibition is on record?
Its inhibition is 2.5%.

Which inhibition does the source give for `COc1ccc(S(=O)(=O)Nc2cccnc2)c(Cl)c1Cl` here?
The inhibition was 5.5%.
